Bioassay records as filed in PubChem BioAssay.
FMDV antiviral: FMDV antiviral activity by firefly signal; FMDV antiviral cell assay, firefly luciferase signal; Potency, µM (series often up to 57.5 µM), usual class: inhibitors; 120,000 compounds, 0.23% hits; AID 1745856; note: nearly all actives have a fitted effect of over 60% in size
FMDV RLuc: FMDV antiviral activity by Renilla signal; FMDV replicon cells, Renilla luciferase signal; Potency, µM (doses to about 57.5 µM), hits mostly inhibitors; 120,000 compounds, 0.32% hits; AID 1745857; note: nearly all actives have a fitted effect of over 55% in size
Numbers stand for hits; i = inactive; ? = inconclusive. Shown are actives, neighbours in structure and some others; about 0.45% of the full set was active somewhere. Calls come from the whole dose curve.

SMILES	FMDV antiviral	FMDV RLuc
CC(C)NC(=O)/C(C#N)=C\c1cccc(/C=C(/C#N)C(=O)NC(C)C)c1	28µM	i
Fc1ccc(CCNC(=S)Nc2cccc(Cl)c2)cc1	?	i
CCN(CC)C(=S)SC(C(=O)c1ccccc1)c1ccccc1 (stereo not drawn)	i	i
CC(CNC(=O)COCc1nnc(C(=O)Nc2cccc(Cl)c2)s1)c1ccccc1 (stereo not drawn)	i	i
Oc1ccc2c(c1)OCCOCCOc1cc(O)ccc1OCCO2	i	i
CC(C)CCNc1nc2c(c(=O)n(C)c(=O)n2C)n1Cc1ccc(Cl)cc1	i	i
